# Source: ChEMBL document CHEMBL4513146, “CO-ADD screening of Karazin Kharkiv National University (Ukraine) compounds”
# Entries with a potency or affinity are not part of this list.
# How the values were obtained:
# [1] = system: Staphylococcus aureus; conditions: Concentration 32 ug.mL-1;; ASSAY_TEST Inhibition of Bacterial Growth; detection method Absorption (OD600); MEDIA CAMHB; plate type 384well; NBS; CORNING #3640; time 18 hr
# [2] = system: Escherichia coli; conditions: Concentration 32 ug.mL-1;; ASSAY_TEST Inhibition of Bacterial Growth; detection method Absorption (OD600); MEDIA CAMHB; plate type 384well; NBS; CORNING #3640; time 18 hr
Structure (SMILES),Inhibition [1],Inhibition [2]
CCOc1ccc(-n2ccn3c(SCc4cccc(C(F)(F)F)c4)nnc3c2=O)cc1,18.58%,1.02%
Cc1ccccc1CSc1nnc2c(=O)n(-c3ccc(F)c(F)c3)ccn12,12.28%,-1.52%
O=C(CSc1nnc2c3cc(-c4ccccc4)nn3ccn12)NCc1ccccc1Cl,-4.46%,-7.31%
O=C(Cn1nc2c(SC3CCCCC3)nccn2c1=O)NCc1ccc(F)cc1,3.45%,-3.55%
COc1cc(NC(=O)CSc2nnc3c(=O)n(-c4cccc(OC)c4)ccn23)cc(OC)c1,2.57%,-9.3%
O=C(CSc1nnc2c(=O)n(-c3cccc(F)c3)ccn12)N1CCN(c2ccc(F)cc2)CC1,3.76%,1.02%
COc1cc(OC)c(NC(=O)Cn2nc3c4c5c(sc4ncn3c2=O)CC(C)CC5)cc1Cl (stereo unspecified),7.09%,1.97%
Cc1oc(-c2cccc(Cl)c2)nc1CSc1nc2ccccc2n2c(C(C)C)nnc12,3.52%,-2.96%
COc1ccc(NC(=O)Cn2nc3c4cc(-c5ccc(C)cc5)nn4ccn3c2=O)c(OC)c1,1.08%,-1.29%
CCC(C)NC(=O)CCn1c(=O)c2ccccc2n2c(=O)n(CC(=O)NCc3cccs3)nc12 (stereo unspecified),6.1%,-2.09%
O=S(=O)(c1ccc2nncn2c1)N(Cc1ccccc1F)c1ccc2c(c1)OCO2,12.13%,-4.11%
Cc1cccc(NC(=O)CSc2nnc3c4cc(-c5ccc(F)cc5)nn4ccn23)c1C,-11.28%,-13.99%
Cc1ccc(Cl)cc1NC(=O)Cn1nc2c(SC3CCCCC3)nccn2c1=O,6.67%,-3.22%
CC(C)CCNC(=O)CSc1nnc2c(=O)n(Cc3ccc(F)cc3)ccn12,8.45%,-0.48%
CC(C)CCn1c(=O)c2sccc2n2c(=O)n(CCOc3ccccc3)nc12,0.45%,-7.84%
CCC(C)NC(=O)c1ccc2c(=O)n(C3CC3)c3nn(CC(=O)NC(C)C)c(=O)n3c2c1 (stereo unspecified),10.01%,-2.07%
O=c1n(Cc2cccc(Br)c2)nc2ccc(-c3ccccc3)nn12,4.53%,-3.48%

Structure (SMILES),Inhibition [1],Inhibition [2]
COc1cccc(CN(c2cccc(F)c2)S(=O)(=O)c2ccc3nnc(C)n3c2)c1,-5.28%,-2.32%
COc1ccc(NC(=O)Cn2nc3ccc(-c4ccc(C)c(C)c4)nn3c2=O)cc1OC,11.61%,-6.17%
COc1ccc(NC(=O)Cn2nc3c(Sc4ccccc4)nccn3c2=O)cc1,7.67%,-3.96%
O=C(Cn1nc2c(Oc3ccccc3)nccn2c1=O)Nc1ccccc1Cl,6.14%,-6.19%
CCOc1ccccc1NC(=O)Cn1nc2c(SC3CCCCC3)nccn2c1=O,3%,-8.56%
COc1ccc(-c2cc3c4nnc(SCC(=O)NCc5ccccc5)n4ccn3n2)cc1,-8.9%,-21.63%
COc1cccc(-n2ccn3c(SCC(=O)c4ccc(C)cc4C)nnc3c2=O)c1,12.17%,-2.43%
N#CCSc1nnc2c(=O)n(-c3ccc(Br)cc3)ccn12,14.93%,-0.38%
Cc1ccc(-c2ccc3nn(Cc4cc(F)cc(F)c4)c(=O)n3n2)cc1C,13.44%,1.52%
O=C(Cn1nc2c(Oc3ccccc3)nccn2c1=O)Nc1ccc2c(c1)OCCO2,7.17%,2.24%
COc1ccc(-c2cc3c4nn(CC(=O)Nc5ccc(C)c(C)c5)c(=O)n4ccn3n2)cc1,9.35%,6.79%
O=c1n(Cc2nc(-c3ccc(Br)cc3)no2)nc2ccc(-c3ccccc3)nn12,5.03%,-5.77%
CCOC(=O)c1ccc(NC(=O)Cn2nc3ccc(S(=O)(=O)C(C)(C)C)nn3c2=O)cc1,5.05%,-4.95%
CC(C)Cn1c(=O)c2ccc(C(=O)NC3CCCC3)cc2n2c(=O)n(CC(=O)NC3CCCCC3)nc12,-0.85%,-0.58%
Cc1c(Cl)cccc1-n1ccn2c(=O)n(Cc3ccc(Cl)cc3)nc2c1=O,9.17%,-7.56%
O=c1c2nnc(SCc3ccccc3Cl)n2ccn1-c1ccc(F)cc1,8.27%,-4.39%
